Assay results reported in PubChem BioAssay (NCI).
Where “and” joins values, the source holds several entries; their conditions need not be identical. Identical values can stand only once. About 83,000 compounds went through this panel and 20% of them were active in at least one assay; those are over-represented in the sample as a whole.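 Negative percent growth values reflect cell death: -40 means 40% of the cells present at the start died, and -100 means all died.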 Calls of active or inactive are those of the source. The calls were made as follows: active = growth percent below 10; inactive = the rest.

Columns and labels:
Experiment in all cases: NCI-60 one-dose screen, 48 h (100 = growth as untreated, 0 = no growth, -100 = all killed)
Settings in all cases: 10 µM unless noted
HCT-15 colon = test system: HCT-15 colon
HT29 colon = test system: HT29 colon
SNB-75 CNS = test system: SNB-75 CNS
SNB-19 CNS = test system: SNB-19 CNS
U251 CNS = test system: U251 CNS
PC-3 prostate = test system: PC-3 prostate
SK-MEL-5 melanoma = test system: SK-MEL-5 melanoma
UACC-62 melanoma = test system: UACC-62 melanoma
LOX IMVI melanoma = test system: LOX IMVI melanoma
SK-MEL-28 melanoma = test system: SK-MEL-28 melanoma
SK-MEL-2 melanoma = test system: SK-MEL-2 melanoma
EKVX NSCLC = test system: EKVX NSCLC
SN12C renal = test system: SN12C renal
UO-31 renal = test system: UO-31 renal
TK-10 renal = test system: TK-10 renal
ACHN renal = test system: ACHN renal
CAKI-1 renal = test system: CAKI-1 renal
A498 renal = test system: A498 renal
CCRF-CEM leukemia = test system: CCRF-CEM leukemia
MOLT-4 leukemia = test system: MOLT-4 leukemia

Row | SMILES | growth (HCT-15 colon) | growth (HT29 colon) | growth (SNB-75 CNS) | growth (SNB-19 CNS) | growth (U251 CNS) | growth (PC-3 prostate) | growth (SK-MEL-5 melanoma) | growth (UACC-62 melanoma) | growth (LOX IMVI melanoma) | growth (SK-MEL-28 melanoma) | growth (SK-MEL-2 melanoma) | growth (EKVX NSCLC) | growth (SN12C renal) | growth (UO-31 renal) | growth (TK-10 renal) | growth (ACHN renal) | growth (CAKI-1 renal) | growth (A498 renal) | growth (CCRF-CEM leukemia) | growth (MOLT-4 leukemia)
1 | O=C1c2ccccc2C(=O)c2c(NCCNCCO)ccc(NCCNCCO)c21 | 70.2% (inactive) and 75.4% (inactive) and 72.6% (inactive) | 2.99% (active) and 16.2% (inactive) and 14.9% (inactive) | -26.9% (active) and -4.55% (active) and -6.89% (active) | -11% (active) and 14.5% (inactive) and 7.49% (active) | -4.94% (active) and 5.29% (active) | -58.4% (active) and 36.2% (inactive) and 20.3% (inactive) | -50.5% (active) and 7.59% (active) and 3.46% (active) | -73.4% (active) and 10.3% (inactive) and 6.9% (active) | -35.6% (active) and 0.446% (active) and 1.46% (active) | -36.8% (active) and 31.2% (inactive) and 16.9% (inactive) | -75.2% (active) and -0.89% (active) and -16.8% (active) | 38.4% (inactive) and 48.9% (inactive) | -0.766% (active) and 4.9% (active) and 7.36% (active) | -5.63% (active) and 55.9% (inactive) and 44.7% (inactive) | 21.8% (inactive) and 54.6% (inactive) and 38.8% (inactive) | 17.9% (inactive) and 24.5% (inactive) and 22.7% (inactive) | 19.8% (inactive) and 50.9% (inactive) and 35.4% (inactive) | -4.91% (active) and 79.3% (inactive) and 29.9% (inactive) | 153% (inactive) and 10.2% (inactive) and 1.67% (active) | 143% (inactive) and -3.2% (active) and -1.56% (active)
2 | Oc1ccccc1/C=N\NC(=S)N/N=C/c1ccccc1O | 19.1% (inactive) and 22.4% (inactive) | 39.1% (inactive) and 54.6% (inactive) | 77% (inactive) and 90.1% (inactive) | 51.1% (inactive) and 44.6% (inactive) | 41% (inactive) and 24.2% (inactive) | 35% (inactive) | 35.7% (inactive) and -37% (active) | 20.4% (inactive) and -5.16% (active) | 28.4% (inactive) and 25.3% (inactive) | 53.6% (inactive) and 58.8% (inactive) | 82.3% (inactive) and 24.6% (inactive) | 61% (inactive) and 71.2% (inactive) | 58.8% (inactive) and 51.3% (inactive) | 12.4% (inactive) and 15.5% (inactive) | 51.4% (inactive) and 24.3% (inactive) | 15% (inactive) and 10.8% (inactive) | -15.7% (active) and 12.3% (inactive) | 58.5% (inactive) | 15.9% (inactive) and 15.1% (inactive) | 21.6% (inactive) and 16% (inactive)
3 | COc1cc(C(=O)c2ccc3c(c2)OCO3)cc(OC)c1OC | 15.6% (inactive) and 27.4% (inactive) | 5.54% (active) and -1.28% (active) | 0.967% (active) and -9.36% (active) | 35.9% (inactive) and 43.1% (inactive) | 24.1% (inactive) and 16.2% (inactive) | 29.3% (inactive) | 18.3% (inactive) and 8.01% (active) | 42.4% (inactive) and 22.9% (inactive) | 24% (inactive) and 44% (inactive) | 46.7% (inactive) and 43.2% (inactive) | 44.6% (inactive) and -28.3% (active) | 55.7% (inactive) and 61.5% (inactive) | 47.1% (inactive) and 39.5% (inactive) | 16.2% (inactive) and 37.6% (inactive) | 31.7% (inactive) and 27.3% (inactive) | 39.4% (inactive) and 48.1% (inactive) | 4.39% (active) and 24.7% (inactive) | 6.18% (active) | 19.5% (inactive) | 40.7% (inactive) and 42.7% (inactive)
4 | Cn1c(=O)c2[nH]c(CCCCCCCCc3nc4ccccc4[nH]3)nc2n(C)c1=O | 80.1% (inactive) and 96.1% (inactive) | 99% (inactive) and 85.6% (inactive) | 93.5% (inactive) and 80.5% (inactive) | 66.9% (inactive) and 65.4% (inactive) | 72.5% (inactive) and 80.2% (inactive) | 48.3% (inactive) and 87.3% (inactive) | 3.01% (active) and 12.2% (inactive) | 59.1% (inactive) | 58.3% (inactive) and 55.9% (inactive) | 88.9% (inactive) | 79.3% (inactive) and 107% (inactive) | 42% (inactive) and 55.1% (inactive) | 81.2% (inactive) and 68% (inactive) | 73.9% (inactive) and 74.9% (inactive) | 84% (inactive) and 90.3% (inactive) | 61.1% (inactive) and 69% (inactive) | 49.7% (inactive) and 57.9% (inactive) | 55.7% (inactive) and 78.8% (inactive) | 69.6% (inactive) and 66.4% (inactive) | 41% (inactive) and 41.7% (inactive)
